PubChem BioAssay
Unmarked numbers belong to inactive results. Calls of active or inactive are those of the source. Cut-off read from the data, not from the text of the source, unless noted: active = inhibition above about 33%; inactive = the rest.

How the values were obtained:
[1] = StAR promoter reporter inhibitors, counter-screen for LRH-1 inverse agonist project, cell-based, luminescence, high throughput (AID 651611; in the data active = inhibition above about 28%); conditions: StAR promoter luciferase reporter counterscreen, at 3.6 µM, hits give high values
[2] = biological target: Nuclear receptor subfamily 5 group A member 2 (Homo sapiens) (UniProt O00482); assay: LRH-1 (NR5A2) inverse agonists, retest, confirmation, cell-based, luminescence (AID 651613; in the data active = inhibition above about 42%;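 note: HEK293T cells co-transfected with LRH-1 and StAR promoter luciferase reporter; 0% = vehicle wells and 100% = parental cells lacking receptor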); conditions: cell-based LRH-1 luciferase reporter, inverse agonism; at 3.6 µM; hits give high values
Chain of Nuclear receptor subfamily 5 group A member 2 (Homo sapiens) (O00482 whole entry, looked up): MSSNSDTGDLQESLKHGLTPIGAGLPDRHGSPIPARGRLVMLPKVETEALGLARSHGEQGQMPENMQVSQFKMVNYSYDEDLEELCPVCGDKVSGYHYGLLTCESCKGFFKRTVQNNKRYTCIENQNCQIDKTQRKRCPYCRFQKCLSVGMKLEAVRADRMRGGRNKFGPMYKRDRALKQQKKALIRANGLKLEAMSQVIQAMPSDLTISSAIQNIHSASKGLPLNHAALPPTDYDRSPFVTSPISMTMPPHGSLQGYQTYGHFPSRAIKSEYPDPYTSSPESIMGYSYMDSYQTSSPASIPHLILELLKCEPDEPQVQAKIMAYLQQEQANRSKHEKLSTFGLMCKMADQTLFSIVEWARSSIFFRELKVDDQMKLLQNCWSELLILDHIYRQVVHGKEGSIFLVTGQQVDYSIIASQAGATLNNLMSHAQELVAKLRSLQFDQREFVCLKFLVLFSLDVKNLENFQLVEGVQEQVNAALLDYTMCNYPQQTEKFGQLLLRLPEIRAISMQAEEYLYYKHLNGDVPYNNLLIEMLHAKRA

[3] = biological target: Steroidogenic factor 1 (Homo sapiens) (UniProt Q13285); assay: SF1 (NR5A1) inverse agonists, counter-screen for LRH-1 inverse agonist project, cell-based, luminescence, high throughput (AID 651614; in the data active = inhibition above about 44%;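 note: cells cotransfected with StAR promoter reporter and SF1 expression vector; 0% = vehicle on cells with receptor and 100% = vehicle on cells lacking receptor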); conditions: cell-based SF1 luciferase reporter, at 3.6 µM, hits give high values
Chain of Steroidogenic factor 1 (Homo sapiens) (Q13285 whole entry, looked up, the tested form may be a part): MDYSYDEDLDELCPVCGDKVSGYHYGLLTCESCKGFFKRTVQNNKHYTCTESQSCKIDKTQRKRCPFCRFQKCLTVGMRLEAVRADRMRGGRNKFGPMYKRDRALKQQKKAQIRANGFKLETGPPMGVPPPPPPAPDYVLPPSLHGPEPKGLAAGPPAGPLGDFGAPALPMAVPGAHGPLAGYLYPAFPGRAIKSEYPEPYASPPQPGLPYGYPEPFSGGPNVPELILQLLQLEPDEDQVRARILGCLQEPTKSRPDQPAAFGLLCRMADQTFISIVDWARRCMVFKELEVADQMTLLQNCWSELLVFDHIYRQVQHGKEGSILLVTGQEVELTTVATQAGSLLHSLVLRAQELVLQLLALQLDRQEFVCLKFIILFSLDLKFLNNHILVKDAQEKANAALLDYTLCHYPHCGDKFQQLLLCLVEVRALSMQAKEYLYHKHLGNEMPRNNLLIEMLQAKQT

[4] = VP16 transactivation reporter inhibitors, counter-screen for LRH-1 inverse agonist project, cell-based, luminescence, high throughput (AID 651615); conditions: Gal4-VP16 luciferase reporter cells, at 3.6 µM, hits give high values

For Oc1cccc(Nc2nc(-c3ccccc3Cl)nc3ccccc23)c1, which inhibition [1] is on record?
Its inhibition is 9.52%.

What about the inhibition [2] of the same compound?
Its inhibition is 54.2% (active).

And the inhibition [3]?
The inhibition was 48.3% (active).

What about the inhibition [4] of the same compound?
The inhibition was -9.51%.

With COc1ccc(-c2cc3nc(-c4ccccc4)cc(N4CCN(C(C)=O)CC4)n3n2)cc1 as the compound, how does the inhibition [1] read?
Its inhibition is 32.4% (active).

And the inhibition [2]?
Its inhibition is 31.1%.

And the inhibition [3]?
Its inhibition is 39.3%.

What about the inhibition [4] of the same compound?
The inhibition was -11.9%.

With Cc1cccnc1NC(=O)c1ccc([N+](=O)[O-])o1 as the compound, how does the inhibition [1] read?
Its inhibition is 12.3%.

What about the inhibition [2] of the same compound?
The inhibition was 52.7% (active).

What about the inhibition [3] of the same compound?
The inhibition was 57.8% (active).

And the inhibition [4]?
Its inhibition is 1.88%.

With COc1cccc(C=Nc2ccc3c(c2)OCCO3)c1O as the compound, how does the inhibition [1] read?
The inhibition was -5.52%.

What about the inhibition [2] of the same compound?
The inhibition was -12%.

What about the inhibition [3] of the same compound?
The inhibition was -7.99%.

What about the inhibition [4] of the same compound?
The inhibition was -25.9%.

Which results are given for Cc1cccc(CN2C(=O)CSc3ccc(C(=O)NC4CC4)cc32)c1?
inhibition [1]: 10.4%; inhibition [2]: 62.2% (active); inhibition [3]: 51.8% (active); inhibition [4]: -6.63%

What does the source list for Cc1cc([N+](=O)[O-])ccc1NC(=O)CSc1nnc(C)n1C?
inhibition [1]: -1.6%; inhibition [2]: 60.6% (active); inhibition [3]: 47.1% (active); inhibition [4]: -3.16%

What does the source list for CC(=O)Nc1cc(-c2cccnc2)cn2c(-c3ccc(F)cc3)cnc12?
inhibition [1]: 9.06%; inhibition [2]: 51.7% (active); inhibition [3]: 40.5%; inhibition [4]: 0.11%

Which results are given for O=C(N/N=C/c1c[nH]c2ccccc12)c1[nH]c2ccc(Br)cc2c1-c1ccccc1?
inhibition [1]: 52.3% (active); inhibition [2]: 38%; inhibition [3]: 57% (active); inhibition [4]: 33.6% (active)

For Cc1cc(C)c2nc(-c3cccnc3)cc(C(=O)NC(C)c3cnn(C)c3C)c2c1 (stereo unspecified), which inhibition [1] is on record?
Its inhibition is 10.3%.

And the inhibition [2]?
The inhibition was 57.6% (active).

What about the inhibition [3] of the same compound?
The inhibition was 50.9% (active).

And the inhibition [4]?
The inhibition was -13.5%.
